Drawing on PubChem BioAssay (NCATS), this text covers outcome and Potency for 35 molecules.

The structures appear in SMILES notation. Results filed as inconclusive are left out. The source made the active and inactive calls. Unless noted, calls come from the whole dose curve; as a rule, active = well fitted curve in the direction sought with a large enough effect; inconclusive = small, poorly fitted or top-dose-only effect, or another doubt; inactive = no such curve, though single readings can be large; an effect the other way counts as inactive or inconclusive.

Assay [1] has as its target Peptidyl-prolyl cis-trans isomerase NIMA-interacting 1 (Homo sapiens) (UniProt Q13526). As to the kind of experiment: qHTS Validation Assay to Find Inhibitors of Pin1 (AID 504536; active = well fitted inhibition curve with a large enough effect in the polarisation, with a control signal flat, not every such curve was filed as active; the % refers to the polarisation). The method, boiled down: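 Fluorescence polarization competition: compounds (titration) displace HiFluor-488-labeled Pin1-1b peptide from Pin1 (0.3 uM final) in pH 7.5 HEPES buffer with DTT, 10 min at room temperature; %Activity normalized to no-enzyme wells, curves fitted.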
On the technique in general: Quantitative high-throughput screening tests each substance at several concentrations.

Assay [2] deals with Phosphoglycerate kinase, glycosomal (Trypanosoma brucei brucei) (UniProt P07378). As to the kind of experiment: qHTS Validation Assay to Find Inhibitors of Phosphoglycerate Kinase (AID 504547). The method, boiled down: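 Inhibition of the enzyme is judged by a Kinase-Glo Plus luminescent signal following a one-hour incubation at room temperature. Because 1,3-BPG is unstable, it is made in situ by GAPDH at 100nM final; no-PGK wells define the baseline.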
Chain of Phosphoglycerate kinase, glycosomal (Trypanosoma brucei brucei) (P07378 whole entry, looked up): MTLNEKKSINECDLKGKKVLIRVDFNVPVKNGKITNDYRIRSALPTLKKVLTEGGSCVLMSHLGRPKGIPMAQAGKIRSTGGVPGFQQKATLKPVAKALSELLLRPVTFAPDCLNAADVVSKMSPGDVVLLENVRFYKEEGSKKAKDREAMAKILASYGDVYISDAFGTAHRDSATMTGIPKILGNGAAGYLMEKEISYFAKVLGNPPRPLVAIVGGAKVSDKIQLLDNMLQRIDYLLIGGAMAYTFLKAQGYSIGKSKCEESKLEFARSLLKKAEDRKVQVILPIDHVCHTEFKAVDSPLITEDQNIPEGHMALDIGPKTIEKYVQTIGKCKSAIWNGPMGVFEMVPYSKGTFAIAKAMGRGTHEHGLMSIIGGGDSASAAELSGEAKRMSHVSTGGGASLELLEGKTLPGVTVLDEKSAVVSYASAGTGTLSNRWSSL

The target in assay [3] is phosphoglycerate mutase (Leishmania major) (UniProt Q4Q090). As to the kind of experiment: qHTS Validation Assay to Find Inhibitors of Phosphoglycerate Mutase (AID 504548). Note: series mostly up to about 58 µM. In a few lines: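 Lm PGAM at 1.25 nM final with substrate in 100 mM TEA pH 7.6, 5 mM MgCl2, 0.01% Tween-20; 45 min at room temperature. Kinase-GloPlus added, 10 min, end-point luminescence read.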
Chain of phosphoglycerate mutase (Leishmania major) (Q4Q090 1-553): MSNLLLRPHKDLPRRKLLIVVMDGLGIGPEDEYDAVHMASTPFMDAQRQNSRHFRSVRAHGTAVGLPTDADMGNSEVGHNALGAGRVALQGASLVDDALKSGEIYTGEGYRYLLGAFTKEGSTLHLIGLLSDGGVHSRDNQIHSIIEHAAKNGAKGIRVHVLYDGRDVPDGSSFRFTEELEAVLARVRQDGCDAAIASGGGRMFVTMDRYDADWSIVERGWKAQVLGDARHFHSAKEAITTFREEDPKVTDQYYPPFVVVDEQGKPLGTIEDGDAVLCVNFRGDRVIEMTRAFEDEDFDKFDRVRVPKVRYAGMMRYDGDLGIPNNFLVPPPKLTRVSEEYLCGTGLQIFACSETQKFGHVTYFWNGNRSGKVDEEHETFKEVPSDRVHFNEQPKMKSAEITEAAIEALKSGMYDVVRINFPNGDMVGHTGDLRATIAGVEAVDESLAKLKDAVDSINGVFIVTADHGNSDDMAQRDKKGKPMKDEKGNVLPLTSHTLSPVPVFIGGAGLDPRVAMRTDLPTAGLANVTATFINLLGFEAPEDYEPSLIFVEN
Assay [4] can be described thus: Inducers of the Endoplasmic Reticulum Stress Response (ERSR) in human glioma: Validation (AID 504836). Note: potency is the fitted concentration of half-maximal effect. In a few lines: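 ERSR induction read as luciferase luminescence (Bright-Glo, 10 min at room temperature) in stably transfected human U87-MG glioma cells exposed to compounds for 16 h, using GRP78 as sensor.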
The target in assay [5] is Ubiquitin carboxyl-terminal hydrolase 1 (Homo sapiens) (UniProt O94782). Nature of the assay: Inhibitors of USP1/UAF1: Pilot qHTS (AID 504865).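 Note: rhodamine fluorescence freed from ubiquitin-rhodamine substrate followed over time; top concentration of the series differs between compounds; nearly all actives have a fitted effect of over 35% in size.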 The method, boiled down:
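Kinetic fluorescence assay: 1nM USP1/UAF1, 15 min compound preincubation, then 150nM Ub-Rho; 480/540 nm.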

The nature of assay [6]: qHTS for Inhibitors of ATXN expression: Validation of Cytotoxic Assay (AID 588349). The method, boiled down: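 Read-out: ATP-based luminescence (CellTiter Glo) reflecting viability of HEK293 cells after 72 hr incubation at 37 degrees C with a concentration series of each compound.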
The nature of assay [7]: qHTS for Inhibitors of ATXN expression: Validation (AID 588378). Note: nearly all actives have a fitted effect of over 75% in size. Note: potency is the fitted concentration of half-maximal effect. The method, boiled down:
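Validation of ATXN2 expression inhibitors uses a cell-based luciferase fusion reporter in HEK293 cells, with 24 h compound exposure and paired viability (fluorescence) and reporter (luminescence) end-point reads.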

Assay [8] is described as follows: Validation screen for small molecules that induce DNA re-replication in SW480 colon adenocarcinoma cells (AID 504364). The method, boiled down:
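250 cells/well; compound pinned in; 48 hr, 37 C, 5% CO2; Hoechst added, 40 min; nuclear fluorescence imaged, 405 ex / 500-530 em; re-replication scored as increase in high-intensity nuclei.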

Assay [9] deals with DNA dC->dU-editing enzyme APOBEC-3G (Homo sapiens) (UniProt Q9HC16). As to the kind of experiment: qHTS for inhibitors of Vif-A3G interactions: Validation (AID 588379). The method, boiled down: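 HeLa cells stably expressing Vif and A3G-eYFP, 700 cells/well, incubated overnight at 37 deg C, then exposed to compound overnight at 37 deg C. Inhibition of Vif-mediated degradation read as increased yellow fluorescence (Ex 488/Em 500-530) by laser-scanning cytometry.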
Chain of DNA dC->dU-editing enzyme APOBEC-3G (Homo sapiens) (Q9HC16 whole entry, looked up): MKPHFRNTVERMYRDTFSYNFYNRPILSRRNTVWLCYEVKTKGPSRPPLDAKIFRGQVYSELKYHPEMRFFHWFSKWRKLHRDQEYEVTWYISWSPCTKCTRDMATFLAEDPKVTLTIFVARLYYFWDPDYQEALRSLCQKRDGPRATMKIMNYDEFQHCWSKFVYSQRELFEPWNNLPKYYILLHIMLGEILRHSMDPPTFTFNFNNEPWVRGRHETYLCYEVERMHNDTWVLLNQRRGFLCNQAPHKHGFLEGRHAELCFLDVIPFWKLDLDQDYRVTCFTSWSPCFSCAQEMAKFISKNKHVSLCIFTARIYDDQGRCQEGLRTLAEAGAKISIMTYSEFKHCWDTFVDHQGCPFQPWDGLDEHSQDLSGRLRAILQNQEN

Chain of Peptidyl-prolyl cis-trans isomerase NIMA-interacting 1 (Homo sapiens) (Q13526 whole entry, looked up): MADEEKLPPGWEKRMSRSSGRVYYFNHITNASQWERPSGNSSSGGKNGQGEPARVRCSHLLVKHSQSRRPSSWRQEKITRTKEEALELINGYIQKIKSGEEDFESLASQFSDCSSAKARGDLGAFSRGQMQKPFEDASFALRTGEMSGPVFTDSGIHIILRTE
Chain of Ubiquitin carboxyl-terminal hydrolase 1 (Homo sapiens) (O94782 whole entry, looked up): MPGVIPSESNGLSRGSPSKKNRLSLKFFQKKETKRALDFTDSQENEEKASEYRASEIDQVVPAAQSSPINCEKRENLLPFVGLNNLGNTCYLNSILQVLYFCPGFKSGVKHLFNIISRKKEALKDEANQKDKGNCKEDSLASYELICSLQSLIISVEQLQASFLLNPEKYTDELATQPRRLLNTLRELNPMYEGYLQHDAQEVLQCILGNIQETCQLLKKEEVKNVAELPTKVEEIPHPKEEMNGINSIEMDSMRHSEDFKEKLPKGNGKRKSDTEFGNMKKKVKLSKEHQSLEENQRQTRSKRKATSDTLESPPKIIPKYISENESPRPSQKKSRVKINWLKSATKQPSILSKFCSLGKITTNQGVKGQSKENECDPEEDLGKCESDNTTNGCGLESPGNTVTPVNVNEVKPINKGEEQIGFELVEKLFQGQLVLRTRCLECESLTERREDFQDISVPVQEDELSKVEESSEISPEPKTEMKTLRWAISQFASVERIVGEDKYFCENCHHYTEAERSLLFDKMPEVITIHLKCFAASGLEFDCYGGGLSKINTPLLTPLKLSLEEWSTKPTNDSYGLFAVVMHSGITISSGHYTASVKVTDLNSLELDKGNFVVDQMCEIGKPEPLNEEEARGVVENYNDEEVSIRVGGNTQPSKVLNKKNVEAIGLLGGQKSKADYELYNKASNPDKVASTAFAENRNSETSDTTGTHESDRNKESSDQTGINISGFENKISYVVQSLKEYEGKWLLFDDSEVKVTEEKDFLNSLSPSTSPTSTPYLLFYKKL

Turning to `COc1cc(C(O)CN)ccc1O` (centres undefined), the outcome in assay [1], in assay [2], in [3] and in assay [6] was inactive. The Potency result in assay [4], in [5] and in assay [7] was “inactive” each time.

For `NCCc1c[nH]c2ccc(O)cc12`, the call in assay [8], in assay [1], in assay [2], in assay [3], in assay [6] and in assay [9] was inactive. In addition, the Potency result in assay [4], in [5] and in [7] was “inactive” throughout.

On to `CC(=O)NCCc1c[nH]c2ccccc12`, for which the molecule was classed as inactive in [8], in assay [1], in [2], in [3], in assay [6] and in assay [9]. Besides, the Potency result in [4], in assay [5] and in assay [7] was “inactive” in each case.

For the molecule `C=CCN1CC[C@]23CCCCC2[C@H]1Cc1ccc(O)cc13` (some centres undefined), the molecule was called inactive in [1], in assay [2] and in assay [3]. Also, the Potency result in assay [4], in assay [5] and in [7] was “inactive” each time.

Consider `COc1cc2c(cc1O)CC[C@@H]1[C@@H]2CC[C@]2(C)[C@@H](O)CC[C@@H]12`, for which the Potency entry in assay [4] was “inactive”.

With `CCCN(CCC)[C@@H]1CCc2ccc(O)cc2C1`, the molecule was classed as inactive in assay [1], in assay [2], in assay [3], in assay [6] and in [9]. Moreover, the Potency entry in [4], in [5] and in [7] was “inactive” each time.

Consider `CNCCc1c[nH]c2ccc(O)cc12`, for which the call in assay [1], in [2], in assay [3], in assay [6] and in [9] was inactive. The Potency entry in assay [4], in [5] and in assay [7] was “inactive” throughout.

In the case of `CNCCc1ccc(O)c(O)c1`, in assay [1], the molecule was classed as inactive. Also, the Potency result in assay [4] and in assay [5] was “inactive” throughout.

Consider `O=C1CCCN1CC#CCN1CCCC1`, for which the outcome in assay [1], in [2], in assay [3], in assay [6] and in assay [9] was inactive. In addition, the Potency entry in assay [4], in assay [5] and in assay [7] was “inactive” each time.

For `CCN(CC)CCNC(=O)c1ccc(NC(C)=O)cc1`, in assay [4], the Potency entry was “inactive”.

`S=C(NC1CCCCC1)N1CCC(c2cnc[nH]2)CC1`: the molecule was called inactive in assay [1], in assay [2], in assay [3], in [6] and in assay [9]. Besides, the Potency result in [4], in assay [5] and in assay [7] was “inactive” each time.

Regarding `CCCCc1ccc(C(=O)O)nc1`, the outcome in [1], in assay [2], in [3], in assay [6] and in [9] was inactive. For the same molecule, the Potency result in [4], in [5] and in [7] was “inactive” each time.

On to `COc1ccc2c(c[n+](C)c3c4cc5c(cc4ccc23)OCO5)c1OC`, for which the call in assay [1] and in assay [2] was inactive. Further, the Potency entry in assay [4] and in assay [5] was “inactive” throughout.

Take `CC1=NN=C(c2ccc(N)cc2)c2cc3c(cc2C1)OCO3`: the call in assay [1], in [2], in [3], in assay [6] and in assay [9] was inactive. Further, the Potency entry in assay [4], in [5] and in [7] was “inactive” each time.

Turning to `CN[C@@H]1C[C@@H](c2ccc(Cl)c(Cl)c2)c2ccccc21`, the result in assay [1], in [2] and in [3] was inactive. The Potency entry in assay [4] and in [5] was “inactive” in each case. The Potency in [7] was 20 µM (active).

Turning to `CCCN1CCC[C@H](c2cccc(O)c2)C1`, the result in [2], in [3] and in assay [6] was inactive. Moreover, the Potency result in [4], in [5] and in [7] was “inactive” each time.

As for `COC(=O)[C@@H](N)CCCN=C(N)N[N+](=O)[O-]`, the result in [1], in assay [2], in assay [3], in assay [6] and in assay [9] was inactive. Moreover, the Potency entry in [4], in assay [5] and in assay [7] was “inactive” each time.

Consider `c1ccc(CCCN2CCN(CCOC(c3ccccc3)c3ccccc3)CC2)cc1`, for which the molecule was classed as inactive in [1], in assay [2], in [3] and in assay [9]. For the same molecule, the Potency result in [4] and in assay [5] was “inactive” in each case.

Turning to `CC(=O)[C@H]1CCC2C3CC[C@H]4C[C@H](O)CC[C@]4(C)C3CC[C@@]21C` (some centres undefined), the outcome in assay [2], in assay [3] and in assay [6] was inactive. In addition, the Potency entry in assay [4], in assay [5] and in assay [7] was “inactive” each time.

Regarding `NC(=NCCC[C@H](N)C(=O)O)N[N+](=O)[O-]`, the result in [1], in [2], in [3], in assay [6] and in [9] was inactive. Further, the Potency entry in assay [4], in assay [5] and in assay [7] was “inactive” each time.

Consider `NCc1cc(=O)[nH]o1`, for which the result in [1], in assay [2], in [3], in [6] and in assay [9] was inactive. Further, the Potency result in [4], in assay [5] and in assay [7] was “inactive” throughout.

Turning to `CC[C@@]1(O)C(=O)OCc2c1cc1n(c2=O)Cc2cc3ccccc3nc2-1`, the outcome in assay [1], in assay [2], in assay [3] and in assay [9] was inactive. Moreover, the Potency entry in [4], in [5] and in assay [7] was “inactive” each time.

With `NCCS`, the Potency entry in [4] is “inactive”.

With `O=C(N[C@H]1CN2CCC1CC2)c1ccc(Cl)cc1`, the molecule was classed as inactive in assay [1], in assay [2], in [3] and in assay [6]. In addition, the Potency entry in assay [4], in [5] and in assay [7] was “inactive” throughout.

Turning to `c1ccc2sc(C3(N4CCCCC4)CCCCC3)cc2c1`, the outcome in assay [1], in [2], in [3], in [6] and in assay [9] was inactive. Moreover, the Potency entry in assay [4], in [5] and in assay [7] was “inactive” throughout.

In the case of `C[C@]12C[C@H](O)[C@H]3[C@@H](CCC4=CC(=O)CC[C@@]43C)[C@@H]1CC[C@@H]2C(=O)CO`, the Potency result in assay [4] was “inactive”.

On to `C#CCOC(=O)C1=CCCN(C)C1`, for which the molecule was classed as inactive in assay [1], in [2], in assay [3], in assay [6] and in [9]. For the same molecule, the Potency result in [4], in assay [5] and in [7] was “inactive” throughout.

For the molecule `C[C@@H](N)Cc1cnc[nH]1`, the call in assay [1], in assay [2], in assay [3], in assay [6] and in [9] was inactive. The Potency result in [4], in assay [5] and in [7] was “inactive” in each case.

`CCn1cc(C(=O)O)c(=O)c2cc3c(cc21)OCO3`: in [4], the Potency entry was “inactive”.

As to `COc1cc2nc(N3CCCN(C)CC3)nc(NC3CCN(Cc4ccccc4)CC3)c2cc1OC`, in assay [4], the Potency entry was “inactive”.

Turning to `Cc1nccc2c1[nH]c1ccccc12`, the molecule was classed as inactive in [1], in assay [2], in assay [3], in assay [6] and in assay [9]. The Potency result in assay [4], in assay [5] and in [7] was “inactive” in each case.

`Cc1c(C(=O)c2cccc3ccccc23)c2cccc3c2n1[C@H](CN1CCOCC1)CO3`: the molecule was called inactive in assay [2] and in [3]. In addition, in assay [7], the Potency is 15.8 µM (active).

With `C/C=C(/C)C(=O)O[C@H]1C(C)=C2[C@H]([C@@H]1OC(=O)CCCCCCC)[C@@](C)(OC(C)=O)C[C@H](OC(=O)CCC)[C@@]1(O)[C@H]2OC(=O)[C@@]1(C)O`, the result in assay [2] and in [3] was inactive. In [4], the Potency was 0.0165 µM (active).

In the case of `Cc1cccc(-c2[nH]c(C(C)(C)C)nc2-c2ccc3nccnc3c2)n1`, the Potency entry in assay [4] is “inactive”.

Turning to `C[N+]1(C)C2CC(OC(=O)[C@H](CO)c3ccccc3)CC1C1OC12` (some centres undefined), the Potency entry in assay [7] was “inactive”.
